# PubChem BioAssay (EPA / NIEHS)
# “And” between values parts separate entries of the source, which are not always exact repeats. Identical values can stand only once. Results filed as inconclusive are left out. The source made the active and inactive calls. Rule for the calls, unless noted: active = hit-call score of the fitted dose curve at least 0.9, where 1 is the maximum; inactive = score below 0.9.
# Experiments:
# [1] = BSK_3C_TissueFactor: BioMAP Diversity Plus: 3C Assay for Tissue Factor Biomarker Activity (AID 2282997); details: BioMAP 3C HUVEC, tissue factor biomarker readout; actives raise or lower the signal
# Method in brief: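 HUVEC were treated 24 h, then surface tissue factor measured by ELISA and fitted bidirectionally against DMSO. Parallel SRB total-protein staining assessed overt cytotoxicity at the same time point.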
# [2] = target: Myc proto-oncogene protein (Homo sapiens) (UniProt P01106); experiment: ATG_Myc_CIS: Attagene CIS-FACTORIAL HepG2 Assay for human Myelocytomatosis (Myc) Proto-Oncogene Transcription Factor (AID 2282990); details: HepG2, Attagene cis-reporter transcription factor activity; actives raise or lower the signal
# Method in brief: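 After 24 h chemical treatment of HepG2 cells carrying multiplexed cis-regulated reporter constructs, reporter transcripts quantified by RT-PCR and capillary electrophoresis of fluorescent fragments. Gain or loss fitted against DMSO baseline.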
# [3] = ATG_NF_kB_CIS: Attagene CIS-FACTORIAL HepG2 Assay for human Nuclear Factor Kappa B (NF-kB) (AID 2282991); details: HepG2 Attagene cis-factorial NF-kB reporter mRNA; actives raise or lower the signal
# Method in brief: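 Transient MRTU transfection of human HepG2 liver cells → 24 h chemical exposure → total RNA, oligo(dT) RT → PCR, 6-FAM primer extension, HpaI digest 2 h 37 C → CE fragment analysis. Bidirectional fitting, DMSO negative control.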
# [4] = ATG_NRF2_ARE_CIS: Attagene CIS-FACTORIAL HepG2 Assay for human Nuclear Factor Erythroid 2 Related Factor 2 (NFR2) response to Antioxidant Response Elements (ARE) (AID 2282992); details: HepG2 Attagene ARE/NRF2 reporter, transcription factor activity; actives raise or lower the signal;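 for AC50: reporter mRNA level measured by RT-PCR and capillary electrophoresis fluorescence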
# Method in brief: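 HepG2 cells transiently transfected with multiplexed cis-element reporter constructs, 24 h after chemical dosing; reporter mRNA quantified by RT-PCR, fluorescent primer extension, HpaI digestion and capillary electrophoresis. Bidirectional fit relative to DMSO.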
# [5] = ATG_Oct_MLP_CIS: Attagene CIS-FACTORIAL HepG2 Assay for human Octamer-Binding Transcription Factor (Oct) (AID 2282993); details: HepG2 Attagene cis-factorial Oct reporter, mRNA; actives raise or lower the signal
# Method in brief: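 Transient MRTU transfection of HepG2 → 24 h compound treatment → RNA isolation, reverse transcription, PCR → 6-FAM primer extension, HpaI digest → capillary electrophoresis. Activity fitted both directions against DMSO.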
# [6] = target: Cellular tumor antigen p53 (Homo sapiens) (UniProt P04637); experiment: ATG_p53_CIS: Attagene CIS-FACTORIAL HepG2 Assay for human p53 Transcription Factor (AID 2282994); details: HepG2 p53 cis-element reporter, Attagene mRNA; actives raise or lower the signal
# Method in brief: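 HepG2 cells transiently transfected with cis-regulated multiple reporter transcription units, dosed 24 h. Reporter mRNA measured by RT-PCR, 6-FAM primer extension, HpaI digestion and capillary electrophoresis; bidirectional fit relative to DMSO.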
# [7] = target: human Peroxisome Proliferator-activated Receptor delta (PPARd), PPARD (gene 5467) (UniProt Q03181); experiment: ATG_PPARd_TRANS: Attagene TRANS-FACTORIAL HepG2 Assay for human Peroxisome Proliferator-activated Receptor delta (PPARd) (AID 2283002; active = hit-call score of the fitted dose curve at least 0.9, where 1 is the maximum)
# Method in brief: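 Read-out is induced reporter mRNA, quantified by RT-PCR with fluorescent labelling and capillary electrophoresis after 24 h dosing. Cells are HepG2 transiently carrying multiple GAL4-UAS reporter units driven by exogenous NR-GAL4 chimeras; DMSO serves as baseline.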
# [8] = target: human Retinoic Acid Receptor beta (RARb), RARB (gene 5915) (UniProt P10826); experiment: ATG_RARb_TRANS: Attagene TRANS-FACTORIAL HepG2 Assay for human Retinoic Acid Receptor beta (AID 2283004; active = hit-call score of the fitted dose curve at least 0.9, where 1 is the maximum)
# Method in brief: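 HepG2 cells were transiently transfected with GAL4-UAS reporter units that report activity of exogenous chimeric NR-Gal4 proteins, then exposed to compound for 24 h. Reporter mRNA was quantified by RT-PCR with capillary electrophoresis fluorescence, as gain of signal over DMSO.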
# [9] = target: Retinoic acid receptor alpha (Homo sapiens) (UniProt P10276); experiment: ATG_RARa_TRANS: Attagene TRANS-FACTORIAL HepG2 Assay for human Retinoic Acid Receptor alpha (RARa) (AID 2283005; active = hit-call score of the fitted dose curve at least 0.9, where 1 is the maximum)
# Method in brief: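 Reporter transcripts, measured by RT-PCR with fluorescent labeling and capillary electrophoresis after 24 h dosing, reflect activity of an exogenous human RARa–GAL4 fusion in transiently transfected HepG2. Fitted for increase relative to DMSO.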
# [10] = target: Peroxisome proliferator-activated receptor gamma (Homo sapiens) (UniProt P37231); experiment: ATG_PPARg_TRANS: Attagene TRANS-FACTORIAL HepG2 Assay for human Peroxisome Proliferator-activated Receptor-gamma (PPARg) (AID 2283007; active = hit-call score of the fitted dose curve at least 0.9, where 1 is the maximum)
# Method in brief: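 Transient transfection of HepG2 with GAL4-UAS-driven reporter units; chemical dosing 24 h; total RNA → oligo(dT) RT → PCR with reporter primers → 6-FAM primer extension → HpaI digest 2 h 37 C → capillary electrophoresis. Positive direction vs DMSO.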
# [11] = target: Nuclear receptor subfamily 1 group I member 2 (Homo sapiens) (UniProt O75469); experiment: ATG_PXR_TRANS: Attagene TRANS-FACTORIAL HepG2 Assay for human Pregnane X Receptor (PXR) (AID 2283008; active = hit-call score of the fitted dose curve at least 0.9, where 1 is the maximum)
# Method in brief: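 HepG2 cells transiently transfected with GAL4-UAS reporter units and PXR-Gal4 chimera, exposed 24 h. Reporter mRNA quantified by RT-PCR, fluorescent labelling, HpaI digestion and capillary electrophoresis; gain of signal vs DMSO.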
# [12] = target: human Retinoic Acid Receptor gamma (RARg), RARG (gene 5916) (UniProt P13631); experiment: ATG_RARg_TRANS: Attagene TRANS-FACTORIAL HepG2 Assay for human Retinoic Acid Receptor gamma (RARg) (AID 2283009; active = hit-call score of the fitted dose curve at least 0.9, where 1 is the maximum)
# Method in brief: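 HepG2 transiently transfected with GAL4-UAS reporter units and chimeric NR-Gal4 constructs; 24 h compound exposure. Reporter mRNA quantified by RT-PCR, FAM labeling, HpaI digestion and capillary electrophoresis; gain-of-signal versus DMSO.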
# [13] = target: human Peroxisome Proliferator-activated Receptor alpha (PPARa), PPARA (gene 5465) (UniProt Q07869); experiment: ATG_PPARa_TRANS: Attagene TRANS-FACTORIAL HepG2 Assay for human Peroxisome Proliferator-activated Receptor alpha (PPARa) (AID 2283001; active = hit-call score of the fitted dose curve at least 0.9, where 1 is the maximum)
# Method in brief: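 Read-out is fluorescence of reporter cDNA fragments resolved by capillary electrophoresis after RT-PCR. Human HepG2 liver cells carried transfected PPARa-Gal4 chimera and GAL4-UAS reporter units, treated 24 h; activity scored as increase over DMSO.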
# [14] = target: human RAR-related Orphan Receptor gamma (RORg), RORC (gene 6097) (UniProt P51449); experiment: ATG_RORg_TRANS: Attagene TRANS-FACTORIAL HepG2 Assay for human RAR-related Orphan Receptor gamma (RORg) (AID 2283011; active = hit-call score of the fitted dose curve at least 0.9, where 1 is the maximum)
# Method in brief: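 HepG2 cells transiently transfected with GAL4-UAS reporter units and chimeric RORg-Gal4 construct; after 24 h chemical exposure, reporter mRNA measured by RT-PCR with fluorescent capillary electrophoresis, gain of signal fitted against DMSO.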
# [15] = BSK_3C_uPAR: BioMAP Diversity Plus: 3C Assay for Urokinase-type plasminogen activator receptor (uPAR) Biomarker Activity (AID 2282998); details: BioMAP 3C HUVEC, uPAR biomarker ELISA; actives raise or lower the signal
# Method in brief: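 ELISA readout of uPAR on human vascular endothelium (umbilical vein primary cells), taken 24 h after chemical dosing. Increases and decreases are both fitted relative to DMSO vehicle.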
# [16] = BSK_3C_VCAM1: BioMAP Diversity Plus: 3C Assay for Vascular cell adhesion molecule 1 (VCAM1) Biomarker Activity (AID 2282999); details: BioMAP 3C HUVEC, VCAM1 ELISA, cytokine-stimulated; actives raise or lower the signal
# Method in brief: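 Endothelial cells from human umbilical vein are treated with test chemical. At 24 h, VCAM-1 is measured by ELISA, and responses in either direction are fitted relative to DMSO.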
# [17] = BSK_4H_Eotaxin3: BioMAP Diversity Plus: 4H Assay for Eotaxin 3 Biomarker Activity (AID 2283000); details: primary human endothelial cells (HUVEC); actives raise or lower the signal;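 note: CCL26 protein level quantified by ELISA in parallel with SRB cytotoxicity check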
# Method in brief: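 Eotaxin-3 (CCL26) levels were measured by ELISA in HUVEC primary cultures 24 h post-dosing. Gain or loss of signal was fitted in both directions, with DMSO serving as baseline and negative control.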
# [18] = read-out: Intercellular Adhesion Molecule 1 (ICAM1), ICAM1 (gene 3383); experiment: BSK_3C_ICAM1: BioMAP Diversity Plus: 3C Assay for Intercellular Adhesion Molecule 1 (ICAM1) Biomarker Activity (AID 2283003); details: primary human endothelial cells (HUVEC); actives raise or lower the signal
# Method in brief: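 HUVEC primary cells stimulated under 3C conditions; ICAM1 measured by ELISA 24 h after compound dosing. Curves fitted bidirectionally against the DMSO baseline. Overt cytotoxicity checked by SRB staining of parallel cultures.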
# [19] = BSK_3C_Proliferation: Cell Proliferation Assessment in the BioMAP Diversity Plus: 3C Assay (AID 2283006); details: primary human endothelial cells (HUVEC);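 note: potency may reflect either rise or fall in cell number versus DMSO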
# Method in brief: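 Subconfluent HUVEC (3C system) cultured with chemical; relative cell number read at 48 h by sulforhodamine B total-protein staining (0.1% SRB after 10% TCA fixation, 560 nm). Bidirectional fit relative to DMSO.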
# [20] = target: human RAR-related Orphan Receptor beta (RORb), RORB (gene 6096) (UniProt Q92753); experiment: ATG_RORb_TRANS: Attagene TRANS-FACTORIAL HepG2 Assay for human RAR-related Orphan Receptor beta (RORb) (AID 2283010; active = hit-call score of the fitted dose curve at least 0.9, where 1 is the maximum)
# Method in brief: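 HepG2 cells transiently transfected with GAL4-UAS reporter units expressing chimeric NR-Gal4 protein; reporter mRNA measured 24 h after dosing by RT-PCR, 6-FAM labelling and capillary electrophoresis. Gain-of-signal fitted relative to DMSO baseline.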
# Chain of Peroxisome proliferator-activated receptor gamma (Homo sapiens) (P37231 whole entry, looked up, the tested form may be a part): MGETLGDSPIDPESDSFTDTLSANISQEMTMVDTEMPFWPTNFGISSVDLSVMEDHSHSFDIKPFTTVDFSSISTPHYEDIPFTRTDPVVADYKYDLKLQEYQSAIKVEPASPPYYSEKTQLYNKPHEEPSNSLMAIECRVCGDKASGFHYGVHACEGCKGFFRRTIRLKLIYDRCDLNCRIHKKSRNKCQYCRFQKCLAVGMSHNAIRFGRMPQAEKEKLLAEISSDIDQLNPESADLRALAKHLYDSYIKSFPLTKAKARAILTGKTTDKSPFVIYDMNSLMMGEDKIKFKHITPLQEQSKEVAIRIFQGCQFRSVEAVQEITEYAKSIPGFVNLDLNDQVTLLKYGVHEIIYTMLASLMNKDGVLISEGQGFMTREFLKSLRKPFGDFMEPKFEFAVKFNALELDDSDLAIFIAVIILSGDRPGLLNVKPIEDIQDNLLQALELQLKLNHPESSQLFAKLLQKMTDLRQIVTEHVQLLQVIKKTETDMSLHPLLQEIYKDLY
# Chain of Retinoic acid receptor alpha (Homo sapiens) (P10276 whole entry, looked up, the tested form may be a part): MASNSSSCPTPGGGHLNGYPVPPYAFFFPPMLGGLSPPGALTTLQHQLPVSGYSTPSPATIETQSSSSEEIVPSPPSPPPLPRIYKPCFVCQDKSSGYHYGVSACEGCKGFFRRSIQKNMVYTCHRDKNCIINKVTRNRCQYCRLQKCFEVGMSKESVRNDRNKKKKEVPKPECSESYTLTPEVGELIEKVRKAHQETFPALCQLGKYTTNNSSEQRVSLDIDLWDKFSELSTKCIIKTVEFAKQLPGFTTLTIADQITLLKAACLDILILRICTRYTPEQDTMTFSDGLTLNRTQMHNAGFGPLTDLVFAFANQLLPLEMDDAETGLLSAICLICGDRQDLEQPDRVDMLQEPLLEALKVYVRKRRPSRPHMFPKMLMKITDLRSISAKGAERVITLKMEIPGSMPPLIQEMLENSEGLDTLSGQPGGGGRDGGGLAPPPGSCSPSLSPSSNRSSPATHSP
# Chain of Myc proto-oncogene protein (Homo sapiens) (P01106 whole entry, looked up, the tested form may be a part): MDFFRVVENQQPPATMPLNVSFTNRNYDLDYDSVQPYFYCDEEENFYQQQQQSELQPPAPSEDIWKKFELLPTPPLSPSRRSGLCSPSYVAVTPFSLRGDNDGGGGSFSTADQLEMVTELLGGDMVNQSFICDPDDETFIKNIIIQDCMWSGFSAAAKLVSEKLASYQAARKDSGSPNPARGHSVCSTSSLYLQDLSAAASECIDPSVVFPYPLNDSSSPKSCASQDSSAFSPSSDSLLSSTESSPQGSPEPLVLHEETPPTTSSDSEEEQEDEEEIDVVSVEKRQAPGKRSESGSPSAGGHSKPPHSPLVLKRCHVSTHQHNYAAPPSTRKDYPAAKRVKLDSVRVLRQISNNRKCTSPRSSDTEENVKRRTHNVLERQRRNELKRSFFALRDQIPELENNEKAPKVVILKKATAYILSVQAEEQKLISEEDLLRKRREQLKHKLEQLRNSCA
# Chain of Cellular tumor antigen p53 (Homo sapiens) (P04637 whole entry, looked up): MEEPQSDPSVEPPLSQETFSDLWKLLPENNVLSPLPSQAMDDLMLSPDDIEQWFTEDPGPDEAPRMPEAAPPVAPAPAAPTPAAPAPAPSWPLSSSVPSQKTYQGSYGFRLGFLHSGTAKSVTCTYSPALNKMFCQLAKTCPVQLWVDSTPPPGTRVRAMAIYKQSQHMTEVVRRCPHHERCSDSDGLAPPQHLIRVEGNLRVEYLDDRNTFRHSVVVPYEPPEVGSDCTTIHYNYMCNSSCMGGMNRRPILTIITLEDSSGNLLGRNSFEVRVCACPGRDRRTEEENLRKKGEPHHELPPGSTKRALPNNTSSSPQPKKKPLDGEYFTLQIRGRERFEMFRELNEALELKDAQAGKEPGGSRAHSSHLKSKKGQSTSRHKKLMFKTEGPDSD
# Chain of human Retinoic Acid Receptor beta (RARb), RARB (gene 5915) (P10826 whole entry, looked up, the tested form may be a part): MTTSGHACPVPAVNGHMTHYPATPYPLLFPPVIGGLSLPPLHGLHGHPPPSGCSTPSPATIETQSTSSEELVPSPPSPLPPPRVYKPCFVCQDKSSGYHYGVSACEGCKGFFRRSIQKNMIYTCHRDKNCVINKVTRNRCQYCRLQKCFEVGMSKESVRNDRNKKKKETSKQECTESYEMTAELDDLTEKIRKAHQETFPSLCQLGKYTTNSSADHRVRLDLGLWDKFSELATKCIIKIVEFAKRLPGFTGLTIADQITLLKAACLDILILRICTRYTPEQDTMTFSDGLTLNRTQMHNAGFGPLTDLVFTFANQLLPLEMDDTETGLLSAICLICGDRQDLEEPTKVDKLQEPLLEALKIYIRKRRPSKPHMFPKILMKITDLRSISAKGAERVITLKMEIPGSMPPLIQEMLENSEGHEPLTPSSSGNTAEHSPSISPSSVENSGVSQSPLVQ
# Chain of human Peroxisome Proliferator-activated Receptor alpha (PPARa), PPARA (gene 5465) (Q07869 whole entry, looked up, the tested form may be a part): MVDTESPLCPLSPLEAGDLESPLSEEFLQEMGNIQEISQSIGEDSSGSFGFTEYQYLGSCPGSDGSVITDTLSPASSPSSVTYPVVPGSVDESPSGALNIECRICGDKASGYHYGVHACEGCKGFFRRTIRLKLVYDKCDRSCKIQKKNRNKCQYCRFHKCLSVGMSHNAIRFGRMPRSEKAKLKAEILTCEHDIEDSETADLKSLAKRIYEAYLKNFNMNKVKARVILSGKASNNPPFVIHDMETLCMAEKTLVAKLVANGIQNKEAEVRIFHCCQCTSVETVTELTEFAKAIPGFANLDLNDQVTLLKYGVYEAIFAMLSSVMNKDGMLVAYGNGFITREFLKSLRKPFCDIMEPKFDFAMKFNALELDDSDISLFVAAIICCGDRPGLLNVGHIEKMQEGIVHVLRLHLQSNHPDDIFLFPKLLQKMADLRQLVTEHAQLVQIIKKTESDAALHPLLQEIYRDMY
# Chain of human Retinoic Acid Receptor gamma (RARg), RARG (gene 5916) (P13631 whole entry, looked up, the tested form may be a part): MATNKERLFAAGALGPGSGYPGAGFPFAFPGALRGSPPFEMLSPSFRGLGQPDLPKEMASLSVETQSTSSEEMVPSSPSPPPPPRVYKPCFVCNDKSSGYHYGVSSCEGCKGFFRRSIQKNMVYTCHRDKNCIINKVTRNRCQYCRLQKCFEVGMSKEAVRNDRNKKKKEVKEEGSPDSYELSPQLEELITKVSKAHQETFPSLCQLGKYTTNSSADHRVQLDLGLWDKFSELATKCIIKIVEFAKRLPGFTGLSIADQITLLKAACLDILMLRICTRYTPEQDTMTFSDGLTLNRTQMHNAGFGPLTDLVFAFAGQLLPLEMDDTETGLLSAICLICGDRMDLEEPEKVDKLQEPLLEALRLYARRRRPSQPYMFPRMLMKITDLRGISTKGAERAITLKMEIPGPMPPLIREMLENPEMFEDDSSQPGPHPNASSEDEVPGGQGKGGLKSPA
# Chain of human Peroxisome Proliferator-activated Receptor delta (PPARd), PPARD (gene 5467) (Q03181 whole entry, looked up, the tested form may be a part): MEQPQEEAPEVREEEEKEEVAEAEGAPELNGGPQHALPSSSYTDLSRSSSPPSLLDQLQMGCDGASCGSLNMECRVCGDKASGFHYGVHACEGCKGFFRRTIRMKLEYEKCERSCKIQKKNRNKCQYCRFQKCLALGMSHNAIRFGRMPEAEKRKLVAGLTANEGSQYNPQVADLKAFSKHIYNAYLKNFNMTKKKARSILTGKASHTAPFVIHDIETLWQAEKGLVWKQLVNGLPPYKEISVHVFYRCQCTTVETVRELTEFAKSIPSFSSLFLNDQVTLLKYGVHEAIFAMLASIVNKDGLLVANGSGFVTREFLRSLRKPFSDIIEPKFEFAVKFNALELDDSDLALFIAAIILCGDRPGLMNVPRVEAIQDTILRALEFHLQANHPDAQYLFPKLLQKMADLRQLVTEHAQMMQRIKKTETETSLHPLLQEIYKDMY
# Chain of Nuclear receptor subfamily 1 group I member 2 (Homo sapiens) (O75469 whole entry, looked up, the tested form may be a part): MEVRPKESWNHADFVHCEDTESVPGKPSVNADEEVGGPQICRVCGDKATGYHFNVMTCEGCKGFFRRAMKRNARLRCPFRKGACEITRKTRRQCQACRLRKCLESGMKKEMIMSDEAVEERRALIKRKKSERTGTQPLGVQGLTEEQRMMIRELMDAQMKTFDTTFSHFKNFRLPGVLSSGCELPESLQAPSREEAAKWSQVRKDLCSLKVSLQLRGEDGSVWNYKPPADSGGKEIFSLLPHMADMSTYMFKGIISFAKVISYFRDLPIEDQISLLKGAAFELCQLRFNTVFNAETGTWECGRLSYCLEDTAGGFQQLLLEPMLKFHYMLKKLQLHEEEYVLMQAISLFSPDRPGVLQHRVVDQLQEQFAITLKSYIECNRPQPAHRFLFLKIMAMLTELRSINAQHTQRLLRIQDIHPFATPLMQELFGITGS
# Chain of human RAR-related Orphan Receptor beta (RORb), RORB (gene 6096) (Q92753 whole entry, looked up, the tested form may be a part): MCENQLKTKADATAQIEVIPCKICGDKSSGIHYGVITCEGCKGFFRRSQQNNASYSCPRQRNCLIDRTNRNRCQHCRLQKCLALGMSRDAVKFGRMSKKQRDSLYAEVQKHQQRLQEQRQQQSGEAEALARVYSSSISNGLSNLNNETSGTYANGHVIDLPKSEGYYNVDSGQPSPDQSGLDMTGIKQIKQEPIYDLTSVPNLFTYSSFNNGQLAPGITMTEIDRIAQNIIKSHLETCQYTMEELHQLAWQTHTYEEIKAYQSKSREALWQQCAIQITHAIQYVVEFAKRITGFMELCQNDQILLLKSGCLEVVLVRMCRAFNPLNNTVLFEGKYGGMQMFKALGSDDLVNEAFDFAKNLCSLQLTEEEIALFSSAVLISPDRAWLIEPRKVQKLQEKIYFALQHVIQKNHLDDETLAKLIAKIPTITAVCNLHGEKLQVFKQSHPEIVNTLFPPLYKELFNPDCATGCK
structure (smiles),measurement,setting,value
O=C(O)C(F)(F)OC(F)(F)C(F)(F)OC(F)(F)C(F)(F)OC(F)(F)C(F)(F)C(F)(F)C(F)(F)F,AC50,[1],22.3 µM (active) and 27.7 µM (active)
CCC(C)c1ccccc1O (stereo not given),outcome,[1],inactive
C=CCOCC(CO)(CO)CO,outcome,[2],inactive
same,outcome,[3],inactive
same,outcome,[4],inactive
same,outcome,[5],inactive
same,outcome,[6],inactive
same,outcome,[7],inactive
same,outcome,[8],inactive
same,outcome,[9],inactive
same,outcome,[10],inactive
same,AC50,[11],15.1 µM (active)
same,outcome,[12],inactive
C=CC(=O)OCCN(CC)CC,outcome,[2],inactive
same,outcome,[3],inactive
same,AC50,[4],144 µM (active)
same,AC50,[5],48.9 µM (active)
same,AC50,[6],169 µM (active)
same,outcome,[13],inactive
same,outcome,[8],inactive
same,outcome,[9],inactive
same,outcome,[10],inactive
same,outcome,[12],inactive
same,outcome,[14],inactive
c1ccc(CNc2ncnc3c2ncn3C2CCCCO2)cc1 (stereo not given),outcome,[2],inactive
same,outcome,[3],inactive
same,AC50,[4],19.8 µM (active)
same,outcome,[5],inactive
same,outcome,[6],inactive
same,outcome,[7],inactive
same,outcome,[8],inactive
same,outcome,[9],inactive
same,AC50,[10],70.6 µM (active)
same,AC50,[11],6.85 µM (active)
same,outcome,[12],inactive
COC1=CC(=O)C[C@@H](C)[C@]12Oc1c(Cl)c(OC)cc(OC)c1C2=O,outcome,[2],inactive
same,AC50,[3],25.6 µM (active)
same,outcome,[4],inactive
same,outcome,[5],inactive
same,outcome,[15],inactive
same,outcome,[16],inactive
same,outcome,[17],inactive
same,outcome,[7],inactive
same,outcome,[18],inactive
same,AC50,[19],28.3 µM (active)
same,outcome,[10],inactive
same,outcome,[11],inactive
same,outcome,[12],inactive
CCO[Si](C)(C)OCC,outcome,[2],inactive
same,outcome,[3],inactive
same,outcome,[4],inactive
same,outcome,[5],inactive
same,outcome,[6],inactive
same,outcome,[7],inactive
same,outcome,[9],inactive
same,outcome,[11],inactive
O=C1OC(=O)c2cc(-c3ccc4c(c3)C(=O)OC4=O)ccc21,outcome,[2],inactive
same,outcome,[3],inactive
same,outcome,[4],inactive
same,outcome,[5],inactive
same,outcome,[6],inactive
same,outcome,[11],inactive
same,outcome,[20],inactive
FC1(F)C=CC(F)(F)C1(F)F,outcome,[2],inactive
same,outcome,[3],inactive
same,outcome,[4],inactive
same,outcome,[5],inactive
same,outcome,[6],inactive
same,outcome,[8],inactive
same,outcome,[10],inactive
same,outcome,[11],inactive
NC(C(F)(F)F)C(F)(F)F,outcome,[2],inactive
same,outcome,[3],inactive
same,outcome,[4],inactive
same,outcome,[5],inactive
same,outcome,[6],inactive
same,outcome,[13],inactive
same,outcome,[11],inactive
same,outcome,[12],inactive
Clc1ccc2c(Cl)ccnc2c1,outcome,[2],inactive
same,outcome,[3],inactive
same,AC50,[4],3.21 µM (active)
same,outcome,[5],inactive
same,outcome,[6],inactive
same,outcome,[7],inactive
same,outcome,[8],inactive
same,outcome,[9],inactive
same,AC50,[10],16.9 µM (active)
same,AC50,[11],25.8 µM (active)
same,outcome,[12],inactive
Nc1cc(Cl)c(-c2cc(Cl)c(N)cc2Cl)cc1Cl,AC50,[2],7.12 µM (active)
same,outcome,[3],inactive
same,AC50,[4],12.5 µM (active)
same,AC50,[5],11.1 µM (active)
same,outcome,[6],inactive
same,outcome,[7],inactive
same,AC50,[10],14.5 µM (active)
same,AC50,[11],4.7 µM (active)
same,outcome,[20],inactive
CC1CNCC(C)O1 (stereo not given),outcome,[2],inactive
same,outcome,[3],inactive
same,outcome,[4],inactive
same,outcome,[5],inactive
same,outcome,[6],inactive
same,outcome,[13],inactive
same,outcome,[8],inactive
same,outcome,[10],inactive
same,outcome,[11],inactive
same,outcome,[12],inactive
same,outcome,[14],inactive
